# Experimental data as given in PMC4336329 (PLoS ONE, 2015).
# About 14,000 (4.5%) of roughly 310,000 compounds showed an effect of 50% or more. Effects have a minus sign here. The sample as a whole holds a higher share of strong results than the screen did.
# Target: human ether-à-go-go-related gene (hERG) potassium channel (human, UniProt Q12809)
# Assay: primary screen, population patch clamp on CHO cells stably expressing hERG; higher = less effect of the substance
# 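Also: peak tail current of the secondary pulse compared with the same well before compound.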
# Chain of human ether-à-go-go-related gene (hERG) potassium channel (Q12809 whole entry, looked up): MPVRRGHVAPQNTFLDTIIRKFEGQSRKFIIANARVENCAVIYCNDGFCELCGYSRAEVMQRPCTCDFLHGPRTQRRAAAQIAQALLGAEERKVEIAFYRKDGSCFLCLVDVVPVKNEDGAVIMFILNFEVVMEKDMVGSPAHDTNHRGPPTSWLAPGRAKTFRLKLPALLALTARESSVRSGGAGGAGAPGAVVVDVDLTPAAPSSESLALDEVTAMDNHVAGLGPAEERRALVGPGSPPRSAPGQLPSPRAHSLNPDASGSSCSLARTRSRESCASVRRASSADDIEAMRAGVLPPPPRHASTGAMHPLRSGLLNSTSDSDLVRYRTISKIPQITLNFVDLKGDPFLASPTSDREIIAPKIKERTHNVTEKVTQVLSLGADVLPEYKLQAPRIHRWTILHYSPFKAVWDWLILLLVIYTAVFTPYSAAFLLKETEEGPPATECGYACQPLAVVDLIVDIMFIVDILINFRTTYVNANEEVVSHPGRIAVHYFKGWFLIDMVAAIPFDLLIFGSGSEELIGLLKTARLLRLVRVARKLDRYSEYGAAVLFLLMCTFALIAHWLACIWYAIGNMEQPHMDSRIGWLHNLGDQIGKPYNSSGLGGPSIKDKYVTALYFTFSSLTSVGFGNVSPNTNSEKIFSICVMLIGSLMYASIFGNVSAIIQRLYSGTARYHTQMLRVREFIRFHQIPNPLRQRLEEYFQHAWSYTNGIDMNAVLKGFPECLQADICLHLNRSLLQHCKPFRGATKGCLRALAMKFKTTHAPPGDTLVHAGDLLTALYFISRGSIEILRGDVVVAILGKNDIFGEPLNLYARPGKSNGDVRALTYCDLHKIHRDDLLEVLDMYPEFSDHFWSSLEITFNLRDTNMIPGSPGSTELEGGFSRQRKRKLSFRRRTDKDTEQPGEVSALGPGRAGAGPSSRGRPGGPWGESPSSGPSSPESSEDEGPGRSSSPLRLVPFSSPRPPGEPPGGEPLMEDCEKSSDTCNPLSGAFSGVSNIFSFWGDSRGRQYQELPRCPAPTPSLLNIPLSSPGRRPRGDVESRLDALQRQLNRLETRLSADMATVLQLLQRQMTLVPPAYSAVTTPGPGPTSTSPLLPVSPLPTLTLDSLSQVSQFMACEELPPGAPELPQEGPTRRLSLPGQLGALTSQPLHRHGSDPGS
row,Compound,"hERG current change (%, negative = inhibition) at 10uM [%]"
1,Cc1cc(OCC(O)CN2CCc3ccccc3C2)cc(C(C)C)c1.Cl (centres unmarked),-56.2
2,Cc1ccc(C(=O)N2CCc3ccccc32)cc1,-7.42
3,Cc1cc(C)nc(NS(=O)(=O)c2ccc(NC(=O)CCN3C(=O)c4ccccc4C3=O)cc2)n1,3.74
4,Nn1c(COc2ccccc2F)nnc1SCC(=O)NC1CC1,0.387
5,CSCc1ccc(C(=O)N2CCCC(Nc3ccc(F)cc3)C2)o1 (centres unmarked),-18.7
6,CCC(CO)NCc1ccc(OCC(=O)Nc2cccc(C(F)(F)F)c2)c(OC)c1 (centres unmarked),-43.6
7,O=C(c1ccco1)N1CCN(CC(O)Cn2c3ccccc3c3ccccc32)CC1 (centres unmarked),-41.9
8,CN1CC(C(=O)c2ccc(F)cc2)C(c2c(F)cccc2Cl)C1 (centres unmarked),-65.7
9,O=C(NCC1CCCO1)c1nc2c(nnn2Cc2ccccc2Cl)c(=O)[nH]1 (centres unmarked),-0.506
10,O=CN1CC(=O)N(c2ccccc2)c2c([nH]c3ccccc23)C1,-23.2
11,CCc1cc(C(=O)c2ccc(OC)cc2)c(NC(=O)CN2CCCCC2)s1,5
12,CCC(C)C(NC(=O)c1ccccc1NC(=O)c1ccc(OC)cc1)C(=O)NCCCn1ccnc1 (centres unmarked),-1.96
13,CCOc1ccc2nc(NC(=O)CN3CCN(C)CC3)sc2c1,-15.7
14,CCN1CCCC1Cn1cnc2c([nH]c3cccc(Cl)c32)c1=O (centres unmarked),-67.2
15,O=C(Cc1ccccc1)NCCc1c[nH]c2ccccc12.O=C(O)C(=O)O,16.4
16,Cc1ccc2nc(C)c(C)nc2c1N,8.1
17,COc1ccc(/C=C/c2cc[n+](C(=O)Cc3ccccc3)cc2)cc1.[Cl-],-51.2
18,CCOC(=O)N1CCN(C(=O)C2CCC(=O)N(Cc3cccc(C(F)(F)F)c3)C2)CC1 (centres unmarked),-11.1
19,CC(C)CC(NC(N)=O)C(=O)Nc1ccc(Oc2ccccc2)cc1 (centres unmarked),10.1
20,C=CCN(CC=C)CCCOc1ccc(C)cc1OC.O=C(O)C(=O)O,-45.1
21,Fc1ccccc1COc1ccc(/C=N/n2cnnc2)cc1,-12.2
22,C[C@@H](CN1C2=NC[C@H](Cc3ccc(O)cc3)N2C[C@H]1Cc1ccc(O)cc1)NC(=O)CCC1CCCCC1,-10.3

row,Compound,"hERG current change (%, negative = inhibition) at 10uM [%]"
1,COc1ccc(-c2csc(N(CCCN(C)C)C(=O)c3ccccc3F)n2)cc1.Cl,-35.3
2,CCN(CC)S(=O)(=O)c1ccc(N2CCOCC2)c(NC(=O)CN2C(=O)NC(C)(c3ccccc3)C2=O)c1 (centres unmarked),-24.1
3,CCCCc1cc(=O)oc2cc(C)cc(OCC(=O)NCc3ccncc3)c12,-84.1
4,CCC(C)NC(=O)CSC1=Nc2ccccc2C2=NC(CCC(=O)NCc3ccco3)C(=O)N12 (centres unmarked),-1.01
5,O=C(O)C1C2C=CC(C2)C1C(=O)NCc1cccs1 (centres unmarked),9.44
6,CN(C)CCCN(C(=O)CCSc1ccccc1)c1nc2cc3c(cc2s1)OCO3.Cl,-48.2
7,CCOC(=O)c1ccc(NC(=O)COc2cc3oc(=O)c(CC(C)O)c(C)c3cc2Cl)cc1 (centres unmarked),13.7
8,O=C(CN1C(=O)COc2ccccc21)NCCCN1CCN(Cc2ccccc2)CC1,-11.7
9,O=C(c1cccc(S(=O)(=O)N2CCCCCC2)c1)N1CCN(c2ccccc2)CC1,-68.8
10,CC(C)Oc1ccc(C(=O)OCC(=O)N2CCCc3ccccc32)cc1,6.85
11,CC(C)C(=O)N1CCN(CCN=CC2=C(O)CC(c3ccco3)CC2=O)CC1 (centres unmarked),0.717
12,COc1ccc(CNC(=O)C(C)n2nc(C)c3c(C)n(-c4ccc(C)cc4)nc3c2=O)cc1 (centres unmarked),-50.1
13,O=C(CCOc1ccccc1)N1CCN(S(=O)(=O)c2cccs2)CC1,-9.15
14,O=C(COc1ccc(-c2ccccc2)cc1)N1CCCC1,-54.5
15,O=C(NCCCc1ccccc1)C1CCC(=O)N(Cc2ccc(Cl)cc2)C1 (centres unmarked),-61.3
16,Cc1ccc(C(=O)N2CCN(CCNC(=O)C(=O)NC(C)C)CC2)cc1,9.12
17,NC(=O)C1(N2CCCCC2)CCN(C(=O)c2cccn3c(=O)c4cc(Cl)ccc4nc23)CC1,-30.1
18,CN(C)C(=O)c1cc(C(=O)c2ccc(F)cc2Cl)c[nH]1,11.4
19,Cn1c(N2CCCC2)nc2c1c(=O)n(Cc1ccc(Cl)cc1)c(=O)n2C,-68.6
20,Cc1nn(CC(=O)NCCCN2CC(C)CC(C)C2)c(=O)c2cccn12 (centres unmarked),12.9
21,Cc1ccc(C(C)C)c(OCCCN2CCc3ccccc3C2)c1.Cl,-70.1
22,COc1ccccc1CC(=O)NCCc1c[nH]c2ccccc12,5.81

row,Compound,"hERG current change (%, negative = inhibition) at 10uM [%]"
1,CCS(=O)(=O)N1CCN(Cc2nc3ccccc3c(=O)[nH]2)CC1,-12.9
2,N#Cc1ccccc1Cn1cc(C(=O)c2ccccc2F)c2ccccc21,4.67
3,O=C(NCCc1ccccc1Cl)C1CCC(=O)N(Cc2ccc(Cl)cc2)C1 (centres unmarked),-56.8
4,O=C(NCCN1C(=O)S/C(=C\c2ccc(Cl)c(Cl)c2)C1=O)c1cnccn1,1.98
5,C=CCn1c(Cc2csc(N)n2)nnc1SCC(=O)OCC,-0.614
6,O=C(CN(C1CCCCC1)S(=O)(=O)c1ccc(Cl)cc1)N1CCOCC1,-59.5
7,CN1CCN(CCC(=O)N/N=C/c2cc([N+](=O)[O-])ccc2OC(F)F)CC1,1.78
8,COc1ccc(C(=O)COC(=O)c2ccn(C)n2)cc1,-14.5
9,COc1cccc(Cn2c(=O)c3[nH]cnc3n(-c3ccccc3C)c2=O)c1,-1.8
10,COc1ccc(CN2CCC(n3nccc3NC(=O)c3cccc(F)c3)CC2)cc1O,-80.4
11,CCC(=O)c1c[nH]c(C(=O)NCCCn2ccnc2)c1,9.18
12,CC1CCCN(C(=O)COC(=O)c2cc([N+](=O)[O-])ccc2N2CCOCC2)C1 (centres unmarked),-14.6
13,CCN1C(=O)C(CC(=O)NCCc2ccccc2)N(NC(=O)c2cccnc2)C1=S (centres unmarked),-21.1
14,Cc1ccc2c(c1)C1CN(C)CCC1N2C(=O)c1ccco1 (centres unmarked),-7.26
15,COC(=O)CNC(=O)c1cc(-c2ccncc2)nc2c(C)c(Cl)ccc12,-27.9
16,CC1(C)CC(NCc2ccccc2)CCO1.Cl (centres unmarked),5.1
17,CC1CCCCN1c1ncnc2ccccc12.Cl (centres unmarked),-7.46
18,CC(C)(CC(=O)N1CCN(c2ccc(Cl)cc2)CC1)CC1=NS(=O)(=O)c2ccccc2N1,-61.1
19,O=C(c1cccc(S(=O)(=O)N2CCCC2)c1)N1CCN(c2ccccc2F)CC1,-18.1
20,O=C(Nc1ccccn1)c1cccc(S(=O)(=O)N2CCCC2)c1,9.44
21,Cc1ccc(NC(=O)CCNS(=O)(=O)c2ccccc2)c(C(=O)c2ccccc2)c1,-20.4
22,O=C(O)Cn1c2ccccc2c2ccccc21,30.5

row,Compound,"hERG current change (%, negative = inhibition) at 10uM [%]"
1,CCCOC(=O)c1ccc(O)cc1,16.5
2,N#Cc1cccc(NC(=O)CSc2nnc(C3CC3)n2C2CC2)c1,-52.4
3,CSc1cccc(NC(=O)C2CCN(S(=O)(=O)c3ccc4c(c3)NC(=O)CO4)CC2)c1,12.3
4,Cc1nnc(SC(C)C(=O)Nc2ccc(S(=O)(=O)N3CCCCC3)cc2)s1 (centres unmarked),-18.4
5,O=C(Cc1ccccn1)c1ccc(O)cc1O,21.5
6,O=C([O-])c1ccc(-[n+]2c(-c3ccccc3)cc(-c3ccccc3)cc2-c2ccccc2)cc1,-0.807
7,CCS(=O)(=O)NCC(c1ccco1)N1CCN(c2ccccc2F)CC1 (centres unmarked),-1.69
8,Cc1cc(N2C(=O)c3ccccc3C2=O)n(C)n1,9.7
9,O=C(COc1ccccc1)N1CCN(C/C=C/c2ccccc2)CC1,-58.1
10,CC(C)(C)c1cc(C(F)(F)F)c(C#N)c(=O)[nH]1,25
11,CCN(CC)S(=O)(=O)c1ccc(-c2cn3cc(Cl)ccc3n2)cc1,2.07
12,Cc1cccc(CC2SC(N)=NC2=O)c1.Cl (centres unmarked),19.9
13,Cc1cc(C)n2nc(C(=O)NCc3ccco3)cc2n1,10.4
14,CCOc1ncccc1C(=O)Nc1ccc(S(=O)(=O)Nc2nc(C)cc(C)n2)cc1,2.16
15,COC(=O)C1=C(C(=O)OC)[C@@H]2N(C)c3ccccc3[C@@]23C[C@@H](C(=O)OC)N(C(=O)c2ccc(Br)cc2)C3=N1,-1.06
16,CCc1cccc(C)c1NC(=O)CN(C)Cc1ccccc1F.O=C(O)C(=O)O,-23.8
17,NC(=O)CC(NC(=O)Cc1ccc(Br)cc1)c1ccc(NCc2ccc(F)c(F)c2)c([N+](=O)[O-])c1 (centres unmarked),-1.71
18,Cc1ccc(C(=O)C2=C(O)C(=O)N(CCCN3CCOCC3)C23C(=O)N(C)c2ccccc23)o1 (centres unmarked),27.9
19,O=C(C1CC(=O)N(c2ccc(Cl)cc2)C1)N1CCOCC1 (centres unmarked),-0.293
20,CN(CCC(=O)Nc1ccc(Cl)cc1)Cc1ccccc1.Cl,-39.9
